{"source": "PubChem BioAssay AID1159580", "about": "(chemical genetic matrix, 2015)", "test": "chemical genetic growth profiling, strain panel (AID 1159580);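 also: tested at 20 µM; growth read once vehicle control cultures reached saturation at 30 °C; 1 = growth at the plate median or of vehicle wells; lower values mean less growth of the strain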", "details": "S. cerevisiae deletion strains, growth OD", "note": "Several values for one entry are separate records, joined by “and”; a condition that tells them apart may be missing. Identical values can stand only once. Out of some 5,500 compounds screened, about 2,000 (36%) were called active. About 18% were inconclusive and are not listed. Rule as the data show it: active = normalized growth mostly below about 0.91 (no sharp cut-off); inconclusive = no clear call, values can overlap the other calls; inactive = mostly above about 0.92. The list shows a part of the results.", "data": [{"smiles": "Cc1cc(/C=C/c2ccc3cc(N(C)C)ccc3[n+]2C)c(C)n1-c1ccccc1", "values": [{"measurement": "normalized growth", "setting": "locus YAL013W, strain DEP1, stronger effect = lower value", "result": "0.987 (inactive)"}, {"measurement": "normalized growth", "setting": "locus YAL021C, strain ccr4, stronger effect = lower value", "result": "0.507 (active)"}, {"measurement": "normalized growth", "setting": "locus YAL026C, strain drs2, stronger effect = lower value", "result": "0.924 (inactive)"}, {"measurement": "normalized growth", "setting": "locus YAL030W, strain snc1, stronger effect = lower value", "result": "0.954 (inactive)"}, {"measurement": "normalized growth", "setting": "locus YBL061C, strain skt5, stronger effect = lower value", "result": "0.927 (inactive)"}, {"measurement": "normalized growth", "setting": "locus YBR009C, strain hhf1, stronger effect = lower value", "result": "0.922 (inactive)"}, {"measurement": "normalized growth", "setting": "locus YBR021W, strain FUR4, stronger effect = lower value", "result": "0.668 (active)"}, {"measurement": "normalized growth", "setting": "locus YBR023C, strain chs3, stronger effect = lower value", "result": "0.96 (inactive)"}, {"measurement": "normalized growth", "setting": "locus YBR171W, strain sec66, stronger effect = lower value", "result": "1.04 (inactive)"}, {"measurement": "normalized growth", "setting": "locus YBR229C, strain ROT2, stronger effect = lower value", "result": "1 (inactive)"}, {"measurement": "normalized growth", "setting": "locus YBR231C, strain swc5, stronger effect = lower value", "result": "0.74 (active)"}, {"measurement": "normalized growth", "setting": "locus YBR279W, strain paf1, stronger effect = lower value", "result": "0.882 (active)"}, {"measurement": "normalized growth", "setting": "locus YCL011C, strain gbp2, stronger effect = lower value", "result": "0.837 (active)"}, {"measurement": "normalized growth", "setting": "locus YCL016C, strain dcc1, stronger effect = lower value", "result": "0.912 (active)"}, {"measurement": "normalized growth", "setting": "locus YCL029C, strain bik1, stronger effect = lower value", "result": "0.998 (inactive)"}, {"measurement": "normalized growth", "setting": "locus YCL061C, strain MRC1, stronger effect = lower value", "result": "0.93 (inactive)"}, {"measurement": "normalized growth", "setting": "locus YCL069W, strain vba3, stronger effect = lower value", "result": "0.995 (inactive)"}, {"measurement": "normalized growth", "setting": "locus YCR088W, strain abp1, stronger effect = lower value", "result": "0.978 (inactive)"}, {"measurement": "normalized growth", "setting": "locus YDL005C, strain med2, stronger effect = lower value", "result": "1.03 (inactive)"}, {"measurement": "normalized growth", "setting": "locus YDL035C, strain GPR1, stronger effect = lower value", "result": "0.525 (active)"}, {"measurement": "normalized growth", "setting": "locus YDL040C, strain nat1, stronger effect = lower value", "result": "1 (inactive)"}, {"measurement": "normalized growth", "setting": "locus YDL074C, strain BRE1, stronger effect = lower value", "result": "0.653 (active)"}, {"measurement": "normalized growth", "setting": "locus YDL101C, strain DUN1, stronger effect = lower value", "result": "0.744 (active)"}, {"measurement": "normalized growth", "setting": "locus YDL134C, strain PPH21, stronger effect = lower value", "result": "0.615 (active)"}, {"measurement": "normalized growth", "setting": "locus YDL185W, strain tfp1, stronger effect = lower value", "result": "1 (inactive)"}, {"measurement": "normalized growth", "setting": "locus YDL192W, strain arf1, stronger effect = lower value", "result": "0.987 (inactive)"}, {"measurement": "normalized growth", "setting": "locus YDR001C, strain nth1, stronger effect = lower value", "result": "1.01 (inactive)"}, {"measurement": "normalized growth", "setting": "locus YDR069C, strain doa4, stronger effect = lower value", "result": "0.989 (inactive)"}, {"measurement": "normalized growth", "setting": "locus YDR101C, strain arx1, stronger effect = lower value", "result": "0.986 (inactive)"}, {"measurement": "normalized growth", "setting": "locus YDR137W, strain rgp1, stronger effect = lower value", "result": "0.834 (active)"}, {"measurement": "normalized growth", "setting": "locus YDR159W, strain sac3, stronger effect = lower value", "result": "1.04 (inactive)"}, {"measurement": "normalized growth", "setting": "locus YDR162C, strain NBP2, stronger effect = lower value", "result": "0.232 (active)"}, {"measurement": "normalized growth", "setting": "locus YDR195W, strain ref2", "result": "1.25 [resistant] (active)"}, {"measurement": "normalized growth", "setting": "locus YDR297W, strain sur2, stronger effect = lower value", "result": "0.961 (inactive)"}, {"measurement": "normalized growth", "setting": "locus YDR318W, strain mcm21, stronger effect = lower value", "result": "0.946 (inactive)"}, {"measurement": "normalized growth", "setting": "locus YDR334W, strain swr1, stronger effect = lower value", "result": "0.843 (active)"}, {"measurement": "normalized growth", "setting": "locus YDR335W, strain msn5, stronger effect = lower value", "result": "0.953 (inactive)"}, {"measurement": "normalized growth", "setting": "locus YDR388W, stronger effect = lower value", "result": "0.989 (inactive)"}, {"measurement": "normalized growth", "setting": "locus YDR392W, strain spt3, stronger effect = lower value", "result": "0.782 (inactive)"}, {"measurement": "normalized growth", "setting": "locus YDR502C, strain sam2, stronger effect = lower value", "result": "0.943 (inactive)"}, {"measurement": "normalized growth", "setting": "locus YEL003W, strain gim4, stronger effect = lower value", "result": "0.949 (inactive)"}, {"measurement": "normalized growth", "setting": "locus YEL037C, strain rad23, stronger effect = lower value", "result": "0.915 (active)"}, {"measurement": "normalized growth", "setting": "locus YEL061C, strain CIN8 (second series), stronger effect = lower value", "result": "1 (inactive)"}, {"measurement": "normalized growth", "setting": "locus YEL061C, strain CIN8, stronger effect = lower value", "result": "0.879 (active)"}, {"measurement": "normalized growth", "setting": "locus YER015W, strain faa2, stronger effect = lower value", "result": "0.736 (active)"}, {"measurement": "normalized growth", "setting": "locus YER016W, strain bim1, stronger effect = lower value", "result": "0.992 (inactive)"}, {"measurement": "normalized growth", "setting": "locus YER110C, stronger effect = lower value", "result": "1.02 (inactive)"}, {"measurement": "normalized growth", "setting": "locus YER111C, strain swi4, stronger effect = lower value", "result": "1.05 (inactive)"}, {"measurement": "normalized growth", "setting": "locus YER155C, strain BEM2 (second series), stronger effect = lower value", "result": "0.727 (active)"}, {"measurement": "normalized growth", "setting": "locus YER155C, strain BEM2, stronger effect = lower value", "result": "1.03 (inactive)"}, {"measurement": "normalized growth", "setting": "locus YER167W, strain BCK2, stronger effect = lower value", "result": "0.825 (active)"}, {"measurement": "normalized growth", "setting": "locus YFR010W, strain ubp6, stronger effect = lower value", "result": "0.989 (inactive)"}, {"measurement": "normalized growth", "setting": "locus YGL078C, strain dbp3, stronger effect = lower value", "result": "1.02 (inactive)"}, {"measurement": "normalized growth", "setting": "locus YGL086W, strain mad1, stronger effect = lower value", "result": "0.889 (active)"}, {"measurement": "normalized growth", "setting": "locus YGL167C, strain pmr1, stronger effect = lower value", "result": "1.01 (inactive)"}, {"measurement": "normalized growth", "setting": "locus YGL173C, strain kem1, stronger effect = lower value", "result": "0.974 (inactive)"}, {"measurement": "normalized growth", "setting": "locus YGL227W, strain vid30, stronger effect = lower value", "result": "1.04 (inactive)"}, {"measurement": "normalized growth", "setting": "locus YGL240W, strain doc1, stronger effect = lower value", "result": "0.962 (inactive)"}, {"measurement": "normalized growth", "setting": "locus YGL248W, strain PDE1, stronger effect = lower value", "result": "0.65 (active)"}, {"measurement": "normalized growth", "setting": "locus YGL253W, strain hxk2, stronger effect = lower value", "result": "0.684 (active)"}, {"measurement": "normalized growth", "setting": "locus YGR078C, strain PAC10, stronger effect = lower value", "result": "0.776 (active)"}, {"measurement": "normalized growth", "setting": "locus YGR135W, strain pre9, stronger effect = lower value", "result": "0.808 (active)"}, {"measurement": "normalized growth", "setting": "locus YGR252W, strain gcn5, stronger effect = lower value", "result": "0.606 (active)"}, {"measurement": "normalized growth", "setting": "locus YHR013C, strain ard1, stronger effect = lower value", "result": "0.662 (active)"}, {"measurement": "normalized growth", "setting": "locus YHR027C, strain rpn1, stronger effect = lower value", "result": "0.83 (active)"}, {"measurement": "normalized growth", "setting": "locus YHR030C, strain SLT2, stronger effect = lower value", "result": "0.815 (active) and 1.02 (inactive)"}, {"measurement": "normalized growth", "setting": "locus YHR079C, strain IRE1 (second series), stronger effect = lower value", "result": "1 (inactive)"}, {"measurement": "normalized growth", "setting": "locus YHR079C, strain IRE1, stronger effect = lower value", "result": "1.04 (inactive)"}, {"measurement": "normalized growth", "setting": "locus YHR094C, strain hxt1, stronger effect = lower value", "result": "1.01 (inactive)"}, {"measurement": "normalized growth", "setting": "locus YHR129C, strain ARP1, stronger effect = lower value", "result": "0.904 (active)"}, {"measurement": "normalized growth", "setting": "locus YHR142W, strain chs7, stronger effect = lower value", "result": "1 (inactive)"}, {"measurement": "normalized growth", "setting": "locus YHR200W, strain rpn10, stronger effect = lower value", "result": "0.857 (active)"}, {"measurement": "normalized growth", "setting": "locus YIL066C, strain RNR3, stronger effect = lower value", "result": "0.87 (inactive)"}, {"measurement": "normalized growth", "setting": "locus YIL073C, strain SPO22, stronger effect = lower value", "result": "0.278 (active)"}, {"measurement": "normalized growth", "setting": "locus YIL125W, strain kgd1, stronger effect = lower value", "result": "1.03 (inactive)"}, {"measurement": "normalized growth", "setting": "locus YIR030C, strain dcg1, stronger effect = lower value", "result": "1 (inactive)"}, {"measurement": "normalized growth", "setting": "locus YJL092W, strain hpr5, stronger effect = lower value", "result": "0.893 (active)"}, {"measurement": "normalized growth", "setting": "locus YJL095W, strain BCK1 (second series), stronger effect = lower value", "result": "1.01 (inactive)"}, {"measurement": "normalized growth", "setting": "locus YJL095W, strain BCK1, stronger effect = lower value", "result": "0.876 (inactive) and 1.02 (inactive)"}, {"measurement": "normalized growth", "setting": "locus YJL115W, strain asf1, stronger effect = lower value", "result": "1.01 (inactive)"}, {"measurement": "normalized growth", "setting": "locus YJL129C, strain trk1, stronger effect = lower value", "result": "0.373 (active)"}, {"measurement": "normalized growth", "setting": "locus YJL134W, strain LCB3, stronger effect = lower value", "result": "1 (inactive)"}, {"measurement": "normalized growth", "setting": "locus YJL154C, strain vps35, stronger effect = lower value", "result": "1.01 (inactive)"}, {"measurement": "normalized growth", "setting": "locus YJL164C, strain tpk1, stronger effect = lower value", "result": "0.92 (inactive)"}, {"measurement": "normalized growth", "setting": "locus YJL166W, strain qcr8, stronger effect = lower value", "result": "0.955 (inactive)"}, {"measurement": "normalized growth", "setting": "locus YJL168C, strain set2, stronger effect = lower value", "result": "0.984 (inactive)"}, {"measurement": "normalized growth", "setting": "locus YJL187C, strain SWE1 (second series), stronger effect = lower value", "result": "0.88 (inactive)"}, {"measurement": "normalized growth", "setting": "locus YJR043C, strain POL32, stronger effect = lower value", "result": "0.651 (active)"}]}]}
